The results in this text go back to PubChem BioAssay AID431 (Sanford-Burnham Center for Chemical Genomics, 2006).

Hit rate of the full screen: of about 63,000 compounds, about 1,100 (1.7%) were called active. The sample holds actives, similar compounds and a random draw of the others, so the mix is not that of the screen. Potency and affinity values are given separately. A number with no mark means an inactive call.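 Rule for the calls: active = compounds whose percent cytotoxicity in the single-dose primary screen, scaled between solvent and toxic-drug controls, exceeds 50; inactive = the rest.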

A short description of the experiment: viability loss of HPDE-C7K cells – cell-based, fluorescence, HTS, primary screen (AID 431).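 Note: 0% = DMSO solvent wells and 100% = doxorubicin-treated wells.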 The settings on record: HPDE-C7K KRASV12 cells, Alamar Blue viability, 48 h; at 10 µM; hits give high values. (Resazurin is reduced to fluorescent resorufin, in cell work by metabolically active cells.)
As for `CC(C)Oc1ccc2c(=O)c(-c3ccccc3)coc2c1`, the cytotoxicity was 53.7% (active).

On to `Oc1ccc2oc3c(c2c1/C=N/n1cnnc1)CCCC3`, for which the cytotoxicity is -21.1%.

`O=C(Nc1ccccc1C(=O)N1CCOCC1)c1ccco1`: the cytotoxicity is 3.4%.

Take `CCOc1ccc2c(c1)N(C(=O)CN1C(=O)CCC1=O)C(C)(C)C=C2C`: the cytotoxicity is -12.2%.

In the case of `COc1ccc(N(CC(=O)N2CCc3ccccc32)S(=O)(=O)c2c(C)noc2C)cc1`, the cytotoxicity is 2%.

Turning to `C=C(C)COc1ccc(-c2ncncc2Oc2ccc(OC)cc2)c(O)c1`, the cytotoxicity is 17.6%.

On to `COc1cc2nc(-c3cccs3)oc(=O)c2cc1OC`, for which the cytotoxicity was 9.6%.

Consider `COc1ccc(-c2n[nH]c(C)c2-c2cnn(-c3ccccc3)c2)c(O)c1`, for which the cytotoxicity was 29.6%.

As for `COc1ccc(OC)c(NC(=O)c2cc(-c3cc(Cl)ccc3O)n[nH]2)c1`, the cytotoxicity was 1.7%.

As for `COc1cccc(N2CCN(CC(=O)c3c[nH]c4ccc(OC)cc34)CC2C)c1` (stereo not given), the cytotoxicity was 17.4%.

`CCC(=O)N/C=C/n1cnc2cc(C(F)(F)F)ccc21`: the cytotoxicity was 15.3%.

For the molecule `Cc1ccc(C2C3=C(CC(C)(C)CC3=O)Nc3n[nH]c(C)c32)cc1` (stereo not given), the cytotoxicity was -5.7%.

Turning to `Cc1cc2c(c(=O)n1CCN(C)C)C(c1ccc(Br)cc1)C(C#N)=C(N)O2` (stereo not given), the cytotoxicity is 54.2% (active).

Consider `O=C(CCN1CCCC1)Nc1cccc(Br)c1`, for which the cytotoxicity is 3.2%.

`CC(=O)C1=C(C)NC(SCC(=O)c2ccc(Cl)cc2Cl)=C(C#N)C1c1ccco1` (stereo not given): the cytotoxicity is 40.7%.

Take `Cc1ccc(-c2csc3ncnc(-n4nc(C)cc4N)c23)cc1`: the cytotoxicity was -8.1%.

`COc1ccccc1CN(Cc1ccco1)S(=O)(=O)c1ccc(-n2cnnn2)c(OC)c1`: the cytotoxicity was 20.8%.

For the molecule `O=C(Nc1ccc(N2CCN(Cc3ccccc3Cl)CC2)cc1)c1cccnc1`, the cytotoxicity is 16.7%.

Regarding `N#Cc1ccc(NC(=O)c2cc3cc4c5c(c3oc2=N)CCCN5CCC4)cc1`, the cytotoxicity was 12.7%.

With `O=C(CN(Cc1ccco1)C(=O)CNS(=O)(=O)c1ccccc1)NCc1ccc(F)cc1`, the cytotoxicity is 2.2%.

For the molecule `Cc1cc(N2CCC(C(=O)Nc3ccc(F)cc3)CC2)nc(-c2ccccc2)n1`, the cytotoxicity is -0.7%.

As for `Cc1ccc(C(=O)N2CCN(c3cccc(Cl)c3)CC2)cc1C`, the cytotoxicity is 27.4%.

Take `Cc1nn(C(C)(C)C)c(OC(=O)c2cccs2)c1S(=O)(=O)c1ccccc1`: the cytotoxicity was 64% (active).

`Cc1nn(Cc2ccccc2Cl)c(C)c1NC(=O)C1C2CCC(O2)C1C(=O)O` (stereo not given): the cytotoxicity was 0.4%.

For the molecule `Cc1ccc(C(=O)CC(C(=O)O)n2ccc(C)n2)cc1` (stereo not given), the cytotoxicity was 4.5%.

As to `O=C1NC2(CCCC2)N=C1c1ccc(Cl)cc1`, the cytotoxicity was -2.2%.

For the molecule `O=S(=O)(c1ccc(Oc2ccc(S(=O)(=O)N3CCOCC3)cc2)cc1)N1CCOCC1`, the cytotoxicity was -9%.

As to `O=C(CCN1CCN(CCC(=O)c2ccccc2)CC1)c1ccccc1`, the cytotoxicity is -9.4%.

With `Cc1ccc2[nH]c3c(N4CCN(Cc5ccc6c(c5)OCO6)CC4)ncnc3c2c1`, the cytotoxicity is 34.4%.

`Cc1ccc2c(C)nc(Nc3nc(CSc4nnnn4-c4ccccc4)cc(=O)[nH]3)nc2c1`: the cytotoxicity was 54.8% (active).

On to `CCn1ncc(C2=NOC(C(=O)NCc3ccc(Cl)cc3)C2)c1C` (stereo not given), for which the cytotoxicity is 59.3% (active).

Regarding `CCCn1nnc(NC(=O)COc2ccccc2Cl)n1`, the cytotoxicity was 8.6%.

Consider `Fc1cc2ncn(Cc3ccccc3)c2cc1F`, for which the cytotoxicity was -20.3%.

Consider `Cc1ccc(-c2nnn(CC(=O)Nc3ccc(S(=O)(=O)N4CCC(C)CC4)cc3)n2)cc1`, for which the cytotoxicity was -2.5%.

`CC(C)(C)NC(=O)CSc1nsc(SCC(=O)NC(C)(C)C)c1C#N`: the cytotoxicity is 11.8%.

As for `COc1ccc(C)cc1NC(=O)c1ccc(S(=O)(=O)N2CCOCC2)cc1`, the cytotoxicity was -1.3%.

Consider `Cc1ccc(-c2nnc3n2N=C(c2ccccc2)CS3)cc1`, for which the cytotoxicity is -2.4%.

For the molecule `CS(=O)(=O)N(CC(=O)N1CCN(Cc2ccccc2)CC1)Cc1ccccc1`, the cytotoxicity was -3%.

`CCOc1ccc(Nc2c3c(nc4ncnn24)CC(C)CC3)cc1` (stereo not given): the cytotoxicity is 4.3%.

Turning to `O=C(c1noc2c1CCCC2)N1CCN(C(c2ccccc2)c2ccccc2)CC1`, the cytotoxicity was 2.5%.

On to `Brc1ccc(C2=Nn3c(nnc3-c3n[nH]c4c3CCC4)SC2)cc1`, for which the cytotoxicity is 53.5% (active).

Turning to `c1ccc(N2CCN(c3nnc(Cc4cccnc4)c4ccccc34)CC2)nc1`, the cytotoxicity is 8.4%.

As to `CSCSC1=C(C#N)C(c2ccc(Cl)cc2)C(C(C)=O)=C(C)N1` (stereo not given), the cytotoxicity is -8.2%.

Regarding `COc1ccc(-c2n[nH]c(C)c2-c2ccc(Cl)cc2)c(O)c1OC`, the cytotoxicity was -14.6%.

For `C=CCn1c(SCC(=O)N2CCN(C(=O)c3ccco3)CC2)nc2sc(CC)cc2c1=O`, the cytotoxicity is -11.5%.

As for `CCN(Cc1cc2ccccc2[nH]c1=O)C(=O)C1CCCCC1`, the cytotoxicity is -7.8%.

With `COCCSc1nnc(-c2cccc(C#N)c2)n1C`, the cytotoxicity was -2.9%.

Regarding `O=C(NCc1ccco1)N1c2ccccc2Sc2ccccc21`, the cytotoxicity is 7.5%.

For `CCOC(=O)N1CCN(C(=O)C2CC(=O)N(c3ccc(OC)cc3)C2c2ccc(OC)cc2)CC1` (stereo not given), the cytotoxicity is -8.1%.

Turning to `CCOC(=O)c1[nH]c(C)c(C(=O)NCC2CCCO2)c1C` (stereo not given), the cytotoxicity is 5.6%.

In the case of `CCOC(=O)CC1=C(C(=O)OCC)C(c2ccc(OC)c(OC)c2)C(C#N)=C(N)O1` (stereo not given), the cytotoxicity is 5.7%.

For `CCOC(=O)C1=CN(C)C=C(C(=O)OCC)C1c1ccsc1`, the cytotoxicity was 6.2%.

Turning to `COCCn1cnc2c(c1=O)c1nc3ccccc3nc1n2/N=C/c1cccc(OC)c1OC`, the cytotoxicity is 9.4%.

Consider `CCOC(=O)N1CCN(C(=O)CCS(=O)(=O)c2ccc(Br)s2)CC1`, for which the cytotoxicity is -3.8%.

For the molecule `O=S1(=O)CCC(NCC2CCCO2)C1` (stereo not given), the cytotoxicity was 6.3%.

With `Cc1ccc2c(COC(=O)c3cnc(C)cn3)cc(=O)oc2c1`, the cytotoxicity is 4.8%.

Turning to `Cc1ccc(C2CC(C(F)F)n3ncc(C(=O)Nc4cnn(Cc5ccccc5C)c4)c3N2)cc1` (stereo not given), the cytotoxicity is 21.9%.

For the molecule `COc1c(C)cc(Br)cc1C(=O)Nc1ccc(N2CCN(S(C)(=O)=O)CC2)cc1`, the cytotoxicity is 1.2%.

As for `N#Cc1nc(COc2ccc(F)cc2)oc1NCCN1CCOCC1`, the cytotoxicity is -2.9%.

Regarding `Cc1ccc(C(=O)NCCNC(=O)CN2CCCC2)cc1`, the cytotoxicity is -4.9%.

On to `COc1ccc(C2=[N+]([O-])C(C)(C)N(O)C2(C)C)cc1`, for which the cytotoxicity is -22%.

`Oc1ccc(Nc2nc(N3CCCC3)c3ccccc3n2)cc1`: the cytotoxicity is 94.4% (active).

With `COc1ccc(-c2oc3ncn(CCN4CCOCC4)c(=N)c3c2-c2ccc(OC)cc2)cc1`, the cytotoxicity is 17.3%.

As for `CCc1ccc(-c2nc(CN3CCC(C(=O)NCCN(CC)c4ccccc4)CC3)c(C)o2)cc1`, the cytotoxicity was 39.2%.

As for `CCC(Sc1nc2cc3c(cc2c(=O)n1Cc1ccco1)OCO3)C(=O)Nc1ccccc1OC` (stereo not given), the cytotoxicity was -11.9%.

For the molecule `O=C1NCC2=C1C(c1ccc(Br)cc1)Nc1ccccc1N2` (stereo not given), the cytotoxicity is -0.1%.

Take `Cc1ccccc1Cn1cc(NC(=O)c2cc3nc(-c4ccco4)cc(C(F)(F)F)n3n2)cn1`: the cytotoxicity is 30.9%.

On to `O=C(Nc1ccc(-c2nc3ncccc3o2)cc1)c1ccco1`, for which the cytotoxicity was -8.5%.

For `CCCCCC1CC(CC(=O)O)C(=O)O1` (stereo not given), the cytotoxicity is -13.6%.

Consider `Cn1c(N2CCN(c3ccccn3)CC2)nc2c1c(=O)n(Cc1ccccc1Cl)c(=O)n2C`, for which the cytotoxicity was 3.4%.

Regarding `O=C(Cn1c(=O)sc2ccccc21)Nc1ccccc1C(=O)O`, the cytotoxicity is 18.1%.

With `C=CCn1c(SCc2csc(C)n2)nc2sc3c(c2c1=O)CCCCC3`, the cytotoxicity was 2.5%.

On to `N#Cc1cc(Oc2cccc3cccnc23)c(-n2nnc3ccccc32)cc1C#N`, for which the cytotoxicity was 74.9% (active).

In the case of `COc1ccc(-n2nnnc2S(=O)(=O)CC(=O)N2CCCCC2)cc1`, the cytotoxicity is 56.8% (active).

As to `NC1=NC2(CCC(c3ccccc3)CC2)n2c(nc3ccccc32)N1` (stereo not given), the cytotoxicity was 68.7% (active).

On to `CCn1c(N)c(C(=O)NCc2ccco2)sc1=S`, for which the cytotoxicity was -5.3%.

Turning to `O=C1CC(c2ccco2)CC(O)=C1C=NCCO` (stereo not given), the cytotoxicity was -9.5%.

As for `CN1CCN(c2nc(-c3ccccc3)nc3c2oc2ccccc23)CC1`, the cytotoxicity is 24.2%.

As for `CC(C)Cn1c(N)c(C(=O)NCc2cccs2)c2nc3ccccc3nc21`, the cytotoxicity was 92.2% (active).

As for `CC(C)Oc1ccc(NC(=O)Oc2ccccc2)cc1`, the cytotoxicity was 3.4%.

Regarding `CC(C)N(C(=O)CSc1nnnn1C1CCCC1)C(C)C`, the cytotoxicity is -9.6%.

With `Cc1ccc(C2N(c3cccc(Cl)c3)C(=O)C3CCCN32)o1` (stereo not given), the cytotoxicity is -0.1%.

In the case of `CN1CCN(CCCN2c3ccccc3Sc3ccc(Cl)cc32)CC1`, the cytotoxicity is 82.7% (active).

On to `CCOc1cccc(OCCOCCN2CCCC2)c1`, for which the cytotoxicity is -6.3%.

For the molecule `COc1ccc(C(=O)CSc2nnc(-c3cc4ccccc4cc3O)n2Cc2ccco2)cc1`, the cytotoxicity was 66.1% (active).

Regarding `O=C(NCc1ccccc1Cl)C1CCN(S(=O)(=O)N2CCCCC2)CC1`, the cytotoxicity is -3.6%.

For the molecule `COC(=O)c1ccc(C)c(NS(=O)(=O)c2ccc(OC)cc2)c1`, the cytotoxicity was 65.2% (active).

For `COc1cccc(C2=CC(c3ccc(N(C)C)cc3)n3nnnc3N2)c1` (stereo not given), the cytotoxicity was -3.6%.

As for `c1ccc(-c2oc3ncnc(NCCCN4CCOCC4)c3c2-c2ccccc2)cc1`, the cytotoxicity is 59.8% (active).

On to `O=C(Nc1sc2c(c1C(=O)O)CCC2)c1cccs1`, for which the cytotoxicity was 5.8%.

With `O=C(Cn1ncc2c(=O)oc3ccccc3c21)N1CCN(C(=O)c2ccco2)CC1`, the cytotoxicity is 0.4%.

For the molecule `COc1cccc(-c2nc(NCC3CCCO3)c3ccccc3n2)c1O` (stereo not given), the cytotoxicity is 55.1% (active).

Take `N#C/C(=C(/O)CN1CCOCC1)c1nc2ccccc2s1`: the cytotoxicity was 3%.

Regarding `CCOc1ccccc1N1CCN(c2nc3ccccc3nc2C(C#N)C(=O)OC)CC1` (stereo not given), the cytotoxicity was 50.6% (active).

With `CC1CCCC(C)N1C(=O)Cn1c(SCC(=O)Nc2ccc3c(c2)OCO3)nc2ccccc21` (stereo not given), the cytotoxicity is 8.4%.

Consider `CCn1c(SCC(=O)Nc2ccc3c(c2)c2ccccc2n3CC)nnc1-c1cnccn1`, for which the cytotoxicity is 12.2%.

On to `Cc1ccc2nc(N3CCC(C(=O)O)CC3)nc(-c3ccccc3)c2c1`, for which the cytotoxicity was 1%.

For the molecule `CC(=O)C1=C(O)C(=O)N(CCN(C)C)C1c1ccc(Cl)cc1` (stereo not given), the cytotoxicity was 1%.

With `O=C(NCc1ccco1)C(c1cccnc1)N(C(=O)Cn1nnc2ccccc21)c1ccc(F)cc1` (stereo not given), the cytotoxicity was 9.8%.

On to `CCOc1cccc2cc(-c3nnc(-c4ccccc4)o3)c(=O)oc12`, for which the cytotoxicity is -3.1%.
